Shown are actives, neighbours in structure and some others; about 7.7% of the full set was active somewhere.
HCMV antiviral: qHTS Assay for inhibitors of the human cytomegalovirus (HCMV) | HFF cells, HCMV-luciferase reporter, 72 h; stronger effect = lower value | activity change, negative = inhibition, % at 57.5 µM | 4.5% of 410,000 active | AID 1259415, 2018; in the data active = activity change below about -60%; inconclusive = no clear call, values can overlap the other calls; inactive = above about -39%
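Cell-based, HFFs, 1000 cells/well, 16 h 37C; cpds in DMSO + HCMV-luc, MOI 1 PFU/cell; 72 h 37C; OneGlo luminescence after 5 min RT; norm. to buffer vs Salinomycin 10uM.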
Sm TGR inh: qHTS Assay for the Inhibitors of Schistosoma Mansoni Peroxiredoxins. Schistosoma mansoni thioredoxin glutathione reductase (TGR), Q962Y6. purified TGR, DTNB reduction, TNB absorbance 405 nm. Potency, µM (titrated, usually from 114 µM), without a hit: at the top dose activity change, negative = inhibition, usual class: inhibitors. 3% of 360,000 active; note: potency is the fitted concentration of half-maximal effect; nearly all actives have a fitted effect of over 60% in size
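Kinetic colorimetric format: TGR-catalysed, NADPH-driven DTNB reduction monitored via TNB absorbance. Enzyme dispensed at 20 nM; compound exposure 15 min at room temperature before reaction start.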
FBPA Giardia inh: qHTS Assay for Inhibitors of Fructose-1,6-bisphosphate Aldolase from Giardia Lamblia; purified Giardia FBPA; AID 2451, 2010; A8B2U2; Potency, µM (doses to about 59.6 µM), without a hit: at the top dose activity, negative = inhibition, most hits filed as inhibitors; 0.71% of 290,000 active; note: potency is the fitted concentration of half-maximal effect; nearly all actives have a fitted effect of over 55% in size
Target sequence (A8B2U2 whole entry, looked up): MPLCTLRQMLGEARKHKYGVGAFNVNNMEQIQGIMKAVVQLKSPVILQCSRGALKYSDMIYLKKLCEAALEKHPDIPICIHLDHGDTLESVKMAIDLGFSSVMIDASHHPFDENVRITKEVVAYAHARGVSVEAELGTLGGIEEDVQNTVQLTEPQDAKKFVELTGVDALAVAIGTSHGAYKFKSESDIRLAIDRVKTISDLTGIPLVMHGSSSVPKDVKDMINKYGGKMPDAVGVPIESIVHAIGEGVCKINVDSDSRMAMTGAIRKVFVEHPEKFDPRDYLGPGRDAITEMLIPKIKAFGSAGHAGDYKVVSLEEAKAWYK
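Giardia FBPA (40 nM reagent) was preincubated 10 min at RT with compound (up to 57.5 uM final), then substrate plus GAPDH/TPI/NAD/arsenate coupling system with diaphorase/resazurin was added; resorufin fluorescence (525/598 nm) was read after 20 min.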
RE007 growth inh: qHTS Assay for Inhibitors of the HIV-1 protein Vpr; Potency, µM (highest dose often 92.2 µM), for the others: top-dose activity change, negative = less growth, hits mostly inhibitors; 0.21% of 360,000 active; S. pombe RE007 Vpr strain, BacTiter-Glo ATP luminescence, 24 h; active = well fitted falling curve with a large enough effect; inconclusive = small, poorly fitted or top-dose-only effect; inactive = no such curve, though single readings can be large or run the other way; note: potency is the fitted concentration of half-maximal effect; nearly all actives have a fitted effect of over 50% in size
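Fission yeast strain RE007, carrying one chromosomally integrated HIV-1 vpr copy, was seeded at OD 0.01 in PMG+AL medium with 23 nL pinned compound. After 24 h at 30 °C and 99% humidity, viability was read by BacTiter-Glo luminescence.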
FMDV antiviral: High Throughput Screening for Foot and Mouth Disease Virus Antivirals; FMDV antiviral cell-based qHTS; Potency, µM (doses to about 57.9 µM), for the others: top-dose activity change, negative = inhibition, usual class: inhibitors; 1.2% of 410,000 active; calls by dose curve; tested in HEK293T cells; note: read-out not given here; potency is the fitted concentration of half-maximal effect; nearly all actives have a fitted effect of over 45% in size
TbPYK inhibitor: qHTS of Trypanosoma Brucei Inhibitors; Potency, µM (highest dose often 76.8 µM), for the others: at the highest dose activity, negative = inhibition, hits mostly inhibitors; AID 624173, 2012; TbPYK enzyme, Kinase-Glo Plus ATP luminescence, 45 min; 0.12% of 410,000 active; pyruvate kinase (Trypanosoma brucei), Q57TT1; note: potency is the fitted concentration of half-maximal effect; nearly all actives have a fitted effect of over 50% in size
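Activity of T. brucei pyruvate kinase was followed by Kinase-Glo Plus luminescence after the enzyme reacted 45 min at room temperature with 130 uM ADP (final) and substrate. Test compounds were added before ADP at multiple concentrations.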
An asterisk follows results filed as active; [ ] = remark or other dose. Unless noted, calls come from the whole dose curve; as a rule, active = well fitted curve in the direction sought with a large enough effect; inconclusive = small, poorly fitted or top-dose-only effect, or another doubt; inactive = no such curve, though single readings can be large; an effect the other way counts as inactive or inconclusive. % is set by controls: 0 for no effect and ±100 for the full control effect.

What do the screens show for `CN(c1ccccc1)S(=O)(=O)c1ccc(C(=O)OCC(=O)NCc2ccco2)cc1`?
HCMV antiviral: -1; Sm TGR inh: 25µM*; FBPA Giardia inh: -4%; RE007 growth inh: -11%; FMDV antiviral: -12%; TbPYK inhibitor: -6%

What do the screens show for `COc1ccc(C(=O)N2CCN(c3ccc(NC(=O)c4cccnc4)cc3)CC2)cc1`?
HCMV antiviral: 1; Sm TGR inh: 1%; FBPA Giardia inh: 4%; RE007 growth inh: 28%; FMDV antiviral: -10%; TbPYK inhibitor: 10%

What do the screens show for `Cc1ccc(Cl)cc1NC(=O)c1oc2c(c1C)-c1[nH]ncc1CC2`?
HCMV antiviral: 11; Sm TGR inh: 0%; FMDV antiviral: 11%; TbPYK inhibitor: 6%

How did CCOc1ccc(/C=N/NC(=O)c2cc3c(OC)cccc3[nH]2)cc1 do in these assays?
HCMV antiviral: -63*; Sm TGR inh: -20%; FBPA Giardia inh: 3%; RE007 growth inh: 4%; FMDV antiviral: -8%; TbPYK inhibitor: -1%

Results for CC(=O)c1cc2c(cc1N/C(=N/S(=O)(=O)c1ccc(C)cc1)c1ccc(F)cc1)OCO2 ?
HCMV antiviral: -17; Sm TGR inh: -2%; FMDV antiviral: 51%; TbPYK inhibitor: -7%

Results for CCCC(=O)N1c2ccccc2-c2nnc(SC)nc2OC1c1sccc1C (centres undefined) ?
HCMV antiviral: 20; Sm TGR inh: -10%; FMDV antiviral: -21%; TbPYK inhibitor: 6%

How did O=C(NCCc1ccccc1Cl)c1ccc(Cn2c(=O)c3cccn3c3cccnc32)cc1 do in these assays?
HCMV antiviral: -84*; Sm TGR inh: 0%; FMDV antiviral: -10%; TbPYK inhibitor: -3%

How did Cn1c(=O)cc(SCC(=O)Nc2cccc(C#N)c2)c2ccc(Cl)cc21 do in these assays?
HCMV antiviral: 7; Sm TGR inh: 6%; FMDV antiviral: -8%; TbPYK inhibitor: 2%

How did CCCCn1c(N)c(N(CCOC)C(=O)CSCc2ccccc2C)c(=O)[nH]c1=O do in these assays?
HCMV antiviral: -97*; Sm TGR inh: -13%; RE007 growth inh: -4%; FMDV antiviral: -7%; TbPYK inhibitor: 0%

How did CC(=O)c1cccc(NC(=O)CCCN2C(=O)COc3ccc(C)cc32)c1 do in these assays?
HCMV antiviral: 47; Sm TGR inh: inconclusive; FMDV antiviral: 0%; TbPYK inhibitor: 5%

Results for COC(=O)Cn1c(=O)c2c(nc3n2CCN3c2ccc(F)cc2)n(C)c1=O ?
HCMV antiviral: 9; Sm TGR inh: -7%; FMDV antiviral: 6%; TbPYK inhibitor: 0%

Results for COCCCn1c(SCC(=O)Nc2ccc(C)cc2)nc2ccccc2c1=O ?
HCMV antiviral: -71*; Sm TGR inh: 8%; FBPA Giardia inh: -8%; RE007 growth inh: 1%; FMDV antiviral: 1%; TbPYK inhibitor: 5%

Results for N#CCc1ccc(NC(=O)/C=C/c2ccc([N+](=O)[O-])o2)cc1 ?
Sm TGR inh: 4.5µM*; FBPA Giardia inh: inconclusive; RE007 growth inh: 7%; FMDV antiviral: inconclusive; TbPYK inhibitor: 2%

What do the screens show for `CCCCCCN1C[C@H](n2cc(-c3ccc(F)cc3)nn2)[C@@H](O)C[C@@H]1c1ccc(Cl)cc1`?
HCMV antiviral: -102*; RE007 growth inh: 7%; FMDV antiviral: -6%; TbPYK inhibitor: 4%

What do the screens show for `COc1ccc2c(C(=O)CN3CCSCC3)c[nH]c2c1`?
HCMV antiviral: 29; Sm TGR inh: -23%; FBPA Giardia inh: -21%; RE007 growth inh: -13%; FMDV antiviral: 50%; TbPYK inhibitor: 1%

Results for O=c1cnc2cnc(Nc3ccccc3)nc2n1Cc1cccs1 ?
FBPA Giardia inh: 2%; FMDV antiviral: -2%

What do the screens show for `CC(=O)Nc1ccc(NC(=O)c2ccc(-c3ccc([N+](=O)[O-])cc3)o2)cc1`?
HCMV antiviral: 15; Sm TGR inh: -14%; FBPA Giardia inh: 2%; RE007 growth inh: -5%; FMDV antiviral: -22%; TbPYK inhibitor: 8%

What do the screens show for `CC(=O)c1ccc2c(c1)N(Cc1ccccc1Cl)C(=O)C(C)S2` (centres undefined)?
HCMV antiviral: -98*; RE007 growth inh: 17%; FMDV antiviral: -1%; TbPYK inhibitor: 1%

How did O=C(NCc1ccccc1)C1Cc2c(-c3ccc4c(c3)OCO4)ccnc2O1 (centres undefined) do in these assays?
HCMV antiviral: -67*; RE007 growth inh: -16%; FMDV antiviral: -1%; TbPYK inhibitor: -2%

What do the screens show for `C[N+]1(CC(=O)NNc2c3ccccc3nc3ccccc23)CCOCC1`?
HCMV antiviral: -96*; Sm TGR inh: 10%; FBPA Giardia inh: -1%

What do the screens show for `O=C1CCCN1CCC1CCN(C2CC(=O)N(Cc3ccc(N4CCCC4=O)cc3)C2=O)CC1` (centres undefined)?
HCMV antiviral: 2; Sm TGR inh: 18µM*; FBPA Giardia inh: 2%; RE007 growth inh: inconclusive; TbPYK inhibitor: 2%

What do the screens show for `Cc1cccc(C)c1-n1nnnc1C(c1ccnc2ccccc12)N(Cc1ccccc1)Cc1ccccc1` (centres undefined)?
HCMV antiviral: -72*; RE007 growth inh: 2%; FMDV antiviral: -10%; TbPYK inhibitor: -2%

How did CCCCn1c(N)c(N(CCOC)C(=O)C2CCN(S(=O)(=O)c3ccc(Cl)cc3)CC2)c(=O)[nH]c1=O do in these assays?
HCMV antiviral: -70*; Sm TGR inh: -1%; RE007 growth inh: 1%; FMDV antiviral: -19%; TbPYK inhibitor: 6%

How did CCN(CC)CC(O)CN(c1ccccc1)S(=O)(=O)c1ccc2ccccc2c1 (centres undefined) do in these assays?
HCMV antiviral: -67*; Sm TGR inh: -3%; FBPA Giardia inh: -4%; RE007 growth inh: 7%; FMDV antiviral: -3%; TbPYK inhibitor: 0%

How did CCOC(=O)c1csc(NC(=O)c2ccccc2)n1 do in these assays?
HCMV antiviral: 77; Sm TGR inh: 0%; FBPA Giardia inh: 0%; RE007 growth inh: 4%; FMDV antiviral: 22%; TbPYK inhibitor: 2%

What do the screens show for `COC(=O)C1=C(C)NC(COC(N)=O)=C(C(=O)OC(C)C)C1c1cccc(Cl)c1Cl` (centres undefined)?
TbPYK inhibitor: 2%

How did O=C(COC(=O)C1CC2C=CC1C2)NCc1ccco1 (centres undefined) do in these assays?
HCMV antiviral: 0; Sm TGR inh: 50µM*; FBPA Giardia inh: -4%; RE007 growth inh: 5%; FMDV antiviral: 2%; TbPYK inhibitor: 2%

What do the screens show for `CCCCCn1c(=O)c(C(=O)Nc2ccccc2C)c(O)c2ccccc21`?
HCMV antiviral: 34; Sm TGR inh: 4%; FBPA Giardia inh: -5%; RE007 growth inh: 5%; FMDV antiviral: 27%; TbPYK inhibitor: 2%

Results for CCCCN=CN1c2ccccc2-n2cccc2C1c1ccc(CC)cc1 (centres undefined) ?
HCMV antiviral: 52
